According to PubChem BioAssay (NCATS):
Records with an inconclusive call do not appear. Entries that show only a call come without a potency. Calls of active or inactive are those of the source. The call rests on the fitted dose curve; in most records, active means well fitted inhibition curve with a large enough effect; inconclusive means small, poorly fitted or top-dose-only effect; inactive means flat fitted curve, though single readings scatter.

Tested on: CP329
Test: qHTS profiling for inhibitors of Plasmodium falciparum proliferation (AID 504749); further: nearly all actives have a fitted effect of over 60% in size
Settings: P. falciparum in erythrocytes, SYBR Green DNA, 72 h; series mostly up to 28.7 µM
Summary of the method: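 SYBR Green fluorescence of parasite DNA, read after lysis and overnight dark incubation, measured growth over 72 h in erythrocyte culture at 0.3% parasitemia and 2.5% hematocrit. Data normalised to DMSO and 0.29 uM artemisinin, with plate-drift correction.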
Potency means the concentration at half of the fitted maximal effect.

**Q.** Which Potency does the source give for `O=C(COc1ccc(Cl)cc1)OCCNC12CC3CC(CC(C3)C1)C2` here?
**A.** The Potency was “inactive”.

**Q.** With `CCCCCCCC/C=C\CCCCCCCC(=O)O` as the compound, how does the Potency read?
**A.** Its Potency is “inactive”.

**Q.** `CC(C)(C)C(=O)OCOC(=O)[C@@H]1N2C(=O)[C@@H](N=CN3CCCCCC3)[C@H]2SC1(C)C` was tested. Which Potency did it give?
**A.** Its Potency is “inactive”.

**Q.** `CCOC(C)=O` was tested. Which Potency did it give?
**A.** Its Potency is “inactive”.

**Q.** `CCCCCCC(O)C/C=C/CCCCCCCC(=O)O` (centres undefined) was tested. Which Potency did it give?
**A.** Its Potency is “inactive”.

**Q.** For `CN1C(=O)CN2CCc3ccccc3C2c2cc(Cl)ccc21` (centres undefined), which Potency is on record?
**A.** The Potency was “inactive”.

**Q.** With `Cc1c(C)c2c(c(C)c1O)CC[C@@](C)(CCC[C@H](C)CCC[C@H](C)CCCC(C)C)O2` as the compound, how does the Potency read?
**A.** The Potency was “inactive”.

**Q.** `CC(C(=O)O)c1ccc(N2Cc3ccccc3C2=O)cc1` (centres undefined) was tested. Which Potency did it give?
**A.** The Potency was “inactive”.

**Q.** How did the Potency turn out when `COC(=O)[C@H]1[C@H]2C[C@@H]3c4[nH]c5ccccc5c4CCN3C[C@H]2C[C@@H](OC(=O)c2cc(OC)c(OC)c(OC)c2)[C@@H]1OC` was run?
**A.** Its Potency is 151 nM (active).

**Q.** For `O=S(=O)(O)O`, which Potency is on record?
**A.** The Potency was “inactive”.

**Q.** `CC(C)N=c1cc2n(-c3ccc(Cl)cc3)c3ccccc3nc-2cc1Nc1ccc(Cl)cc1` was tested. Which Potency did it give?
**A.** The Potency was “inactive”.

**Q.** `O=S(=O)(O)c1ccc2c(N=Nc3ccc(S(=O)(=O)O)c4ccccc34)c(O)c(S(=O)(=O)O)cc2c1` was tested. Which Potency did it give?
**A.** Its Potency is “inactive”.

**Q.** For `C[C@]12CCC(=O)C=C1CC[C@@H]1[C@@H]2[C@@H](O)C[C@@]2(C)[C@H]1CC[C@]2(O)C(=O)COP(=O)(O)O`, which Potency is on record?
**A.** Its Potency is “inactive”.

**Q.** `CCN(CC)Cc1cc(Nc2ccnc3cc(Cl)ccc23)ccc1O` was tested. Which Potency did it give?
**A.** The Potency was 90.7 nM (active).
